Reference: the supplement of paper PMC10037445
Several values for one entry are separate records, joined by “and”; a condition that tells them apart may be missing. Equal entries are not always repeated. Whole data set: some 2,900 compounds, median “NF-kB SEAP reporter activity, fold change vs agonist alone” near 0.99, cut for the highest 2% near 2.6. Shown is part of a subset that was picked to be rich in the highest values.

Assays:
RAW-Dual [1] = experiment: NF-kB SEAP reporter activity, fold change vs agonist alone; cytotoxicity flag (confluency mask): not cytotoxic; higher = enhanced NF-kB activity
Outline: (§1)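 Reporter activity is given as fold change relative to agonist-alone wells. To measure it, 50 nL of library stock was pin-tooled onto RAW-Dual macrophages (50,000 cells/well, DMEM, 384-well plates), a PRR agonist followed 1 h later, and cells stayed at 37 °C, 5% CO2. Twenty hours on, supernatant was assayed for IRF (QuantiLuc luminescence) and NF-κB (QuantiBlue, 620 nm absorbance), and wells under 70% of agonist-control IncuCyte confluency in both mask sets were marked cytotoxic.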

RAW-Dual [2] = experiment: NF-kB SEAP reporter activity, fold change vs agonist alone; higher = enhanced NF-kB activity; conditions: library stock concentration (final ~1000-fold dilution): 10 mM, cytotoxicity flag (confluency mask): not cytotoxic
Outline: as §1

[3] = agonist: ODN 1826 (TLR9) 0.5 ug/mL
[4] = agonist: Pam2CSK4 (TLR2/6) 0.1 ug/mL
[5] = agonist: Pam3CSK4 (TLR2/1) 0.1 ug/mL

| Compound | NF-kB SEAP reporter activity (RAW-Dual [1]; agonist: LPS (TLR4) 0.1 ug/mL) | NF-kB SEAP reporter activity (RAW-Dual [1]; [3]) | NF-kB SEAP reporter activity (RAW-Dual [1]; [4]) | NF-kB SEAP reporter activity (RAW-Dual [1]; [5]) | NF-kB SEAP reporter activity (RAW-Dual [2]; agonist: Imiquimod (TLR7) […]) | NF-kB SEAP reporter activity (RAW-Dual [2]; agonist: MPLA (TLR4) […]) |
| --- | --- | --- | --- | --- | --- | --- |
| CCOC(=O)/C=C/c1ccc(O)c(O)c1 (library stock concentration (final ~1000-fold dilution): 10 mM) | 0.633 and 0.814 | 0.407 and 0.651 | 0.658 and 0.524 | 0.563 and 0.481 | – | – |
| NS(=O)(=O)NCCNc1nonc1C(=Nc1ccc(F)c(Br)c1)NO (library stock concentration (final ~1000-fold dilution): 10 mM) | 1.01 | 0.936 | 0.922 | 0.961 | – | – |
| NS(=O)(=O)NCCNc1nonc1C(=Nc1ccc(F)c(Br)c1)NO | – | – | – | – | 0.862 | 0.907 |
| CC(C)(C)NCC(O)COc1cccc2c1CCC(=O)N2.Cl (configuration not stated) (library stock concentration (final ~1000-fold dilution): 10 mM) | 1.11 | 1.05 | 1.04 | 1.11 | – | – |
| CC(C)(C)NCC(O)COc1cccc2c1CCC(=O)N2.Cl (configuration not stated) | – | – | – | – | 1.02 | 1.07 |
| CCCC(=O)Nc1ccc(OCC(O)CNC(C)C)c(C(C)=O)c1.Cl (configuration not stated) | – | – | – | – | 1 | 1.08 |
| CCN(CC)C(=O)Nc1ccc(OCC(O)CNC(C)(C)C)c(C(C)=O)c1.Cl (configuration not stated) (library stock concentration (final ~1000-fold dilution): 10 mM) | 3.5 | 2.46 | 1.6 | 3.15 | – | – |
| CCN(CC)C(=O)Nc1ccc(OCC(O)CNC(C)(C)C)c(C(C)=O)c1.Cl (configuration not stated) | – | – | – | – | 2.4 | 2.24 |
| CCCC(=O)Nc1ccc(OCC(O)CNC(C)C)c(C(C)=O)c1.Cl (configuration not stated) (library stock concentration (final ~1000-fold dilution): 10 mM) | 1.54 | 1.08 | 1.11 | 1.16 | – | – |
| Cl.N=c1ccn2c(n1)OC1C(O)C(CO)OC12 (configuration not stated) (library stock concentration (final ~1000-fold dilution): 10 mM) | 1.33 | 1.89 | 1.4 | 1.83 | – | – |
| Cl.N=c1ccn2c(n1)OC1C(O)C(CO)OC12 (configuration not stated) | – | – | – | – | 1.8 | 1.42 |
| Brc1ccc(CCCCn2ccnc2)cc1 (library stock concentration (final ~1000-fold dilution): 10 mM) | 0.672 and 0.736 | 0.566 and 0.595 | 0.493 and 0.552 | 0.585 and 0.645 | – | – |
| CN(C)C(=O)CCSC(SCCC(=O)O)c1cccc(C=Cc2ccc3ccc(Cl)cc3n2)c1 (configuration not stated) (library stock concentration (final ~1000-fold dilution): 10 mM) | 1.5 | 1.12 | 0.936 | 0.945 | – | – |
